AmpC det inh – Promiscuous and Specific Inhibitors of AmpC Beta-Lactamase (assay with detergent); P00811; purified AmpC, nitrocefin hydrolysis with detergent; Potency, µM (titrated, usually from 28.7 µM), for the others: top-dose activity change, negative = inhibition; 0.09% of 71,000 active; active means well fitted curve in the direction sought with a large enough effect; inconclusive means small, poorly fitted or top-dose-only effect; further: on the % scale 0 is the no-effect control and ±100 the full control effect
Target sequence (P00811 whole entry, looked up): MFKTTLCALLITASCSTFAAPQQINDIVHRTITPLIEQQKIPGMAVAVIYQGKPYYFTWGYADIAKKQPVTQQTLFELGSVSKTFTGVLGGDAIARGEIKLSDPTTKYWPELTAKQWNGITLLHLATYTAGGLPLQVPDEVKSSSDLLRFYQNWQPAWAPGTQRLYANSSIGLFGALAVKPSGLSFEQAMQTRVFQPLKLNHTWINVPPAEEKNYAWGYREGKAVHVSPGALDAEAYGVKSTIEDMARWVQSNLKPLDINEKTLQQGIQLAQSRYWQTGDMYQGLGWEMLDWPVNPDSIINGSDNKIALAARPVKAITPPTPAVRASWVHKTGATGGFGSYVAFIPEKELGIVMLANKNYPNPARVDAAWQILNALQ
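E. coli AmpC (5.3 nM) in 20 mM phosphate pH 7.0 with 0.01% Triton X-100, preincubated 15 min RT with compound; nitrocefin (2 uL of 800 uM stock) hydrolysis followed by 480 nm absorbance every 20 s over 4 min.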
Anthrax LT inh – qHTS Assay for Anthrax Lethal Toxin Internalization | Cells, anthrax lethal toxin internalization, FRET ratio (460/530) | Potency, µM (doses to about 40 µM), for inactives: top-dose activity change, negative = inhibition, actives largely listed as inhibitors | 0.67% of 70,000 active; further: on the % scale 0 is the no-effect control and ±100 the full control effect; nearly all actives have a fitted effect of over 50% in size
SmPrx2 inh – Schistosoma Mansoni Peroxiredoxins (Prx2); 0.07% of 65,000 active; Schistosoma mansoni peroxiredoxin 2 (Prx2); S. mansoni Prx2 activity coupled to TGR/GSH (TGR is thioredoxin glutathione reductase), NADPH fluorescence loss, qHTS; AID 448, 2006; Potency, µM
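Prx2 activity was followed as the loss of NADPH fluorescence (ex 365/em 450 nm), read every 30 sec for 8 min after H2O2 start. The enzyme mix (50 nM Prx2, 25 nM TGR, GSH, NADPH; pH 7.4 phosphate buffer) was incubated with compound for 15 min at room temperature first.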
AmpC nodet inh – Promiscuous and Specific Inhibitors of AmpC Beta-Lactamase (assay without detergent); AmpC nitrocefin hydrolysis, absorbance 480 nm, no detergent; Potency, µM (top dose mostly 28.7 µM), for the others: at the top dose activity change, negative = inhibition; 1.8% of 71,000 active; AID 585, 2007; further: % of control where 0% means no effect
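AmpC, 20 mM phosphate pH 7.0; 15 min cpd preinc, RT; start with nitrocefin (800 uM stock); A480 kinetic read, 20 s intervals, 4 min. No-enzyme wells = negative control.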
Starred values were filed as active, the others as inactive; i = inactive; ? = inconclusive; nt = no result given; [ ] = remark or other dose. The list is not random: actives were taken first. Their share in the collection is about 2.6%. Unless noted, the call rests on the fitted dose curve. Potency means the concentration at half of the fitted maximal effect.

SMILES | AmpC det inh | Anthrax LT inh | SmPrx2 inh | AmpC nodet inh
CC(C)CCSc1nnc(Cn2c(=O)sc3ccccc32)n1C | 14% | -13% | >57 | 4µM*[single pt active]
Nc1ncnc2c1ncn2[C@H]1O[C@@H](C(=O)OCCO)[C@@H](O)[C@H]1O | -4%[5.75 µM] | -4%[8 µM] | >57 | 1%[5.75 µM]
CC(C)=CCC/C(C)=C/CO/N=C1/C[C@@H](O)[C@@H](O)[C@@H]2[C@@H]3C(=O)N(Cc4ccc5c(c4)OCO5)C(=O)[C@H]3CC[C@H]12 | nt | -3%[8 µM] | nt | nt
COc1ccc(S(=O)(=O)Cc2ccc(C(=O)NCCc3ccc(S(N)(=O)=O)cc3)o2)cc1 | 11% | -11% | >57 | -4%
COC(=O)c1ccccc1NC(=O)Nc1nnc(N2CCCCC2C)s1 (centres undefined) | 12% | 1.3µM* | >57 | 4µM*[single pt active]
O=c1oc2ccccc2n1Cc1ccccc1Cl | 14% | ? | >57 | 4µM*
Cn1c(Cn2c(=O)sc3ccccc32)nnc1SCC(=O)Nc1cccc(F)c1 | 13% | -2% | >57 | 4µM*[single pt active]
CC(C)N(CC(=O)O)CC(=O)O | 5%[5.75 µM] | 14%[8 µM] | >57 | 1%[5.75 µM]
CCOC(=O)c1c(NC(=O)c2noc3c2CCCC3)sc2c1CCCC2 | -2% | -7% | >57 | 5%
CCCc1cc(C(=O)Nc2sc3c(c2C(=O)OCC)CCCC3)no1 | 8% | -12% | >57 | 4µM*[single pt active]
CC(=O)Oc1ccc(/C=C\C(=O)C[C@@H]2O[C@@H](Oc3cc(OC(C)=O)c4c(c3)O[C@@H](c3ccc(OC(C)=O)cc3)CC4=O)[C@H](OC(C)=O)[C@H](OC(C)=O)[C@@H]2OC(C)=O)cc1 | 1% | ? | >57 | 51%
C[C@@]12CCC(=O)C=C1CC[C@H]1[C@@H]2[C@@H](O)C[C@]2(C)[C@@H]1CC[C@@]2(O)C(=O)COC(=O)C1CCCC1 | -2%[5.75 µM] | -5%[8 µM] | >57 | 26%[5.75 µM]
COC(=O)Cn1c(C(=O)N(C)C)cc2c1C[C@H]1CN(C(=O)c3ccccc3)[C@@](Cc3ccc(OC)cc3)(C(=O)OC)[C@@H]21 | -1% | 4% | >57 | 170%
Cc1ccc(N2C(=O)c3ccccc3C2O)nc1 (centres undefined) | 12% | 14% | >57 | 4µM*[single pt active]
CC1CCCCN1CCNC(=O)c1cnn2ccccc12 (centres undefined) | 14% | -9% | nt | 3.2µM*[single pt active]
CC(C)=CCC/C(C)=C/CO/N=C1/C[C@@H](O)[C@@H](O)[C@@H]2[C@H]3C(=O)N(c4ccc(F)cc4F)C(=O)[C@@H]3CC[C@H]12 | nt | -4%[8 µM] | nt | nt
CCN1CCCC1CNC(=O)C1CCN(Cc2nc(-c3cccc(Br)c3)oc2C)CC1 (centres undefined) | -4% | 6.3µM* | >57 | 50%
N#Cc1cccc(-c2nccc(NCc3ccccc3)n2)c1 | 10% | -8% | >57 | 19%
N/N=C1/c2ccccc2N[C@H]1OC(=O)Nc1cccc(Cl)c1 | -13%[5.75 µM] | ? | >57 | -4%[5.75 µM]
Cc1cc(=O)n2nc(N3CCC(C(=O)NC4CCCc5ccccc54)CC3)sc2n1 (centres undefined) | 15% | 5% | >57 | 65%
CN1CCN(CCCNC(=O)c2cc3c(-c4ccc(Cl)cc4)nn(C)c3s2)CC1 | 17% | 6.3µM* | >57 | 170%
CCCCOc1ccc(S(=O)(=O)n2c(C)nc3ccccc32)cc1 | 1% | ? | >57 | 43%
ClC1=C(Cl)C2(Cl)C3C(Cl)C=CC3C1(Cl)C2(Cl)Cl (centres undefined) | 8% | 16µM* | nt | -24%
CCOC(=O)CN1c2ccccc2NC(=O)CC1C (centres undefined) | 13% | -6% | >57 | 4µM*[single pt active]
COc1ccc(OC)c(NC(=O)c2cc3n(n2)C(C(F)(F)F)CC(c2ccc4c(c2)OCO4)N3)c1 (centres undefined) | 4% | -29% | >57 | 34%
SMILES | AmpC det inh | Anthrax LT inh | SmPrx2 inh | AmpC nodet inh
O=c1[nH]c2cc3c(cc2cc1C(c1nnnn1Cc1ccccc1)N1CCCc2ccccc21)OCO3 (centres undefined) | 8% | -10% | >57 | 3.2µM*
NC(=O)c1cn(-c2ccccc2)nc1-c1cccnc1 | -2% | 11% | >57 | -3%
COC(=O)CN(c1ccc(C(C)C)cc1)S(=O)(=O)c1c(C)[nH]c(=O)[nH]c1=O | 14% | -12% | >57 | 4µM*[single pt active]
COc1ccc(OC)c(C2CC(=O)N3CN(c4cccc(Cl)c4C)CSC3=C2C#N)c1 (centres undefined) | 12% | ? | >57 | 4µM*[single pt active]
CO[C@@H]1COC(=O)CC=C[C@@H](C)[C@@H]2C=C[C@H](O)[C@@H](COC(=O)[C@H](C)NC(=O)CC=C[C@H]1C)O2 | nt | 0%[8 µM] | nt | nt
Cn1c(=O)c2c(nc(N/N=C\c3ccccc3C(=O)O)n2C)n(C)c1=O | -2%[5.75 µM] | -6%[8 µM] | >57 | 10%[5.75 µM]
OCCN[C@@H]1c2cc(Cl)ccc2-c2c(Cl)cc(Cl)cc21 | -2%[5.75 µM] | -9%[8 µM] | >57 | -4%[5.75 µM]
COc1ccc(C(=O)N2CCC3(CC2)CN(C(=O)Nc2ccccc2)C3)cc1 | -1% | 6% | >57 | 32%
CCn1c(SCC(=O)N2CCOCC2)nc(O)cc1=O | 13% | -5% | >57 | 4µM*[single pt active]
Cc1cc(NC(=O)C2CCCN(S(=O)(=O)c3c(C)noc3C)C2)no1 (centres undefined) | 13% | -5% | >57 | 4µM*[single pt active]
Cc1cccc(NS(=O)(=O)c2cc(C(=O)OCC(=O)Nc3cc(C)on3)ccc2C)c1 | 0% | -24% | >57 | ?
Nc1nc2c(s1)CC(c1ccccc1)CC2 (centres undefined) | 8% | 4% | >57 | 7.9µM*
CCN(CC)CC[n+]1ccc2c(C)c3[nH]c4ccccc4c3c(C)c2c1 | -2%[5.75 µM] | 4µM* | >57 | -10%[5.75 µM]
COc1cc(NS(=O)(=O)c2ccc(NC(=O)COc3ccccc3C)cc2)nc(OC)n1 | -1% | -12% | >57 | 13µM*[single pt active]
CC1(C(=O)NCc2cccnc2)CCC(=O)N1CCc1ccccc1 (centres undefined) | 16% | -8% | >57 | 4µM*[single pt active]
CCOC(=O)C1CCCN(CCC(=O)Nc2cccc(F)c2)C1 (centres undefined) | 9% | -20% | >57 | -3%
C=CCOCC1CN2C(CCC(C)C2c2ccc(Br)cc2)C(=O)O1 (centres undefined) | nt | -10%[8 µM] | nt | nt
O=C(C1CCN(S(=O)(=O)c2cccc3cccnc23)CC1)N1CC=C(c2ccccc2)CC1 | 2% | 13µM* | >57 | 34%
Cc1nn(-c2nc3ccccc3s2)c(N)c1-c1ccccc1 | 0% | 13µM* | >57 | -12%
COc1cccc(NC(=O)Cn2nnc(C(=O)Nc3ccccc3)c2N)c1 | 0% | 7% | >57 | -13%
Fc1ccccc1N1CCN(CCCNc2ccc3nncn3n2)CC1 | 15% | -14% | >57 | 4µM*[single pt active]
O=S(=O)(c1ccc(S(=O)(=O)N2CCN3CCCC3C2)cc1)N1CCCC1 (centres undefined) | 3% | 5% | >57 | 16%
CCOc1ccc(S(=O)(=O)n2c(C)nc3ccccc32)cc1 | 14% | -20% | >57 | 4µM*[single pt active]
CCCCCCCC#Cc1ccccc1C(NC(=O)OC)C(C(=O)OC)C(=O)OC (centres undefined) | nt | -16%[8 µM] | nt | nt
O=C(NCc1ccco1)c1cc2c(s1)CSC2 | 12% | -13% | nt | -25%
COC(=O)C(CC(=O)c1ccc(Br)cc1)n1ccnc1 (centres undefined) | -4% | 13µM* | >57 | 7%
Cc1noc(C)c1C(=O)N1CCC[C@@]2(CCN(c3cccc(-c4ccccc4)c3)C2)C1 | 2% | -14% | >57 | 149%
O=c1c(O)c(-c2ccc(O)cc2)oc2ccc(O)cc12 | -2% | -20% | i | 16µM*[single pt active]
O=C(Cn1ncc2c(=O)oc3ccccc3c21)N1CCCN(Cc2ccccc2F)C1 | 24% | -13% | >57 | 4µM*[single pt active]

From PubChem BioAssay
